The results in this text go back to PubChem BioAssay (NCI).

Among the test systems are NCI-H23 lung; NCI-H226 lung; NCI-H322M lung; HOP-62 NSCLC; NCI-H460 lung; HOP-92 NSCLC; NCI-H522 lung; A549/ATCC NSCLC; 786-0 renal; COLO 205 colon; DU-145 prostate; K-562 leukemia; MALME-3M melanoma; MDA-MB-231 breast; RXF 393 renal; SF-268 CNS; SF-295 CNS; SF-539 CNS; UACC-257 melanoma; M14 melanoma.
Holding throughout (assay): NCI-60 one-dose screen, 48 h (100 = growth as untreated, 0 = no growth, -100 = all killed)
Holding throughout (settings): 10 µM unless noted

Compounds without any hit were thinned out: in the full panel of roughly 83,000, 20% have a hit.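 Compound tested at a single concentration for 48 hours in 96-well plates; a percent growth value below 10 was scored as active.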 A number with no mark means an inactive call. Calls of active or inactive are those of the source.

As to `N#Cc1c(-c2ccccc2)nc(SCC(=O)Nc2nc(-c3ccc(Cl)cc3)cs2)[nH]c1=O`, the growth with NCI-H23 lung was 84.1%; in the test with NCI-H226 lung, 95.9%; in the test with NCI-H322M lung, 97.9%; with HOP-62 NSCLC it was 90.2%; in the test on NCI-H460 lung, 106%; in the test with HOP-92 NSCLC, 80.7%. Moreover, the growth in the test with NCI-H522 lung is 77.6%; with A549/ATCC NSCLC it was 94.6%; with 786-0 renal it was 96.2%; with COLO 205 colon, 106%; with DU-145 prostate it was 113%; with K-562 leukemia it was 94.2%. In addition, the growth with MALME-3M melanoma was 129%; with MDA-MB-231 breast it was 120%; in the test on RXF 393 renal, 110%; in the test with SF-268 CNS, 103%; in the test on SF-295 CNS it was 98.2%; with SF-539 CNS, 100%. For the same compound, the growth is 97.4% with UACC-257 melanoma and 93.7% with M14 melanoma.
As to `Cn1cc(C(=O)c2nc(-c3cn(C)c4ccc(F)cc34)no2)c2cc(F)ccc21`, the growth was 92.5% with NCI-H23 lung; 89.1% in the test on NCI-H226 lung; 84% in the test with NCI-H322M lung; 92.2% with HOP-62 NSCLC; 90.7% in the test on NCI-H460 lung; 83.6% in the test with HOP-92 NSCLC. The growth with NCI-H522 lung was 79.3%; in the test on A549/ATCC NSCLC, 87.5%; in the test with 786-0 renal, 107%; in the test with COLO 205 colon it was 103%; with DU-145 prostate it was 110%; with K-562 leukemia it was 96.2%. Besides, the growth in the test on MALME-3M melanoma is 96.4%; in the test with MDA-MB-231 breast it was 96.7%; in the test with RXF 393 renal, 116%; with SF-268 CNS, 99.6%; with SF-295 CNS, 100%; in the test with SF-539 CNS, 107%. For the same compound, the growth was 94.9% in the test with UACC-257 melanoma and 100% with M14 melanoma.
As to `CN(C(=O)NCc1cccc(F)c1Cl)[C@H](COC(=O)Nc1cc2ccccc2cn1)CC(O)CO` (stereo not given in full), the growth in the test with NCI-H23 lung is 96.5%; in the test with NCI-H226 lung, 92.7%; in the test with NCI-H322M lung, 86.4%; in the test on HOP-62 NSCLC, 64.8%; in the test with NCI-H460 lung, 100%; in the test with HOP-92 NSCLC it was 28%. Besides, the growth in the test with NCI-H522 lung is 84.5%; with A549/ATCC NSCLC it was 80.9%; in the test on 786-0 renal, 68%; in the test with COLO 205 colon, 111%; in the test with DU-145 prostate, 94.4%; in the test with K-562 leukemia, 91.5%. In addition, the growth with MALME-3M melanoma was 100%; in the test with MDA-MB-231 breast, 46.8%; in the test with RXF 393 renal, 84.8%; in the test with SF-268 CNS, 49.8%; with SF-295 CNS, 69.7%; in the test with SF-539 CNS, 37%. The growth in the test on UACC-257 melanoma is 102%; in the test on M14 melanoma it was 98.8%.
Regarding `N#Cc1ccc(NC(=O)c2sc3nc4c(cc3c2N)C(=O)CCC4)cc1`, the growth in the test with NCI-H23 lung is 106%; in the test with NCI-H226 lung, 93.7%; in the test with NCI-H322M lung, 103%; in the test with HOP-62 NSCLC, 101%; in the test with NCI-H460 lung, 85.9%; with HOP-92 NSCLC, 95.6%. Besides, the growth in the test on NCI-H522 lung is 103%; in the test on A549/ATCC NSCLC, 92.5%; in the test with 786-0 renal, 97.8%; in the test on COLO 205 colon, 109%; in the test on DU-145 prostate, 94.9%; in the test with K-562 leukemia, 108%. Besides, the growth is 89.3% with MALME-3M melanoma; 109% with MDA-MB-231 breast; 119% in the test on RXF 393 renal; 102% in the test on SF-268 CNS; 82.4% in the test on SF-295 CNS; 99.8% in the test on SF-539 CNS. The growth in the test with UACC-257 melanoma and with M14 melanoma was 106% throughout.
On to `Cc1cccc2c3c(sc12)C(c1ccc(Cl)cc1)C(C#N)=C(N)O3` (stereo not given), for which the growth in the test on NCI-H23 lung was 21.4%; with NCI-H226 lung, 26.4%; in the test on NCI-H322M lung it was 49.1%; in the test on HOP-62 NSCLC, 38.7%; in the test on NCI-H460 lung it was 9.2% (active); in the test on HOP-92 NSCLC, 89.7%. Further, the growth is 13.7% in the test on NCI-H522 lung; 30.1% in the test with A549/ATCC NSCLC; 29% in the test with 786-0 renal; -21.2% (active) with COLO 205 colon; 17.6% in the test with DU-145 prostate; 5.28% (active) in the test on K-562 leukemia. Further, the growth was 61.9% in the test on MALME-3M melanoma; 26.1% with MDA-MB-231 breast; -7.02% (active) in the test with RXF 393 renal; 44.8% in the test with SF-268 CNS; 1.66% (active) in the test with SF-295 CNS; -14.5% (active) with SF-539 CNS. The growth was 69.5% in the test with UACC-257 melanoma and 9.67% (active) in the test on M14 melanoma.
Take `COc1ccc(N2C(=O)C(Oc3ccccc3)C2c2ccc(C)cc2)cc1` (stereo not given): the growth with NCI-H23 lung was 91%; with NCI-H226 lung, 114%; with NCI-H322M lung it was 103%; in the test with HOP-62 NSCLC, 104%; in the test on NCI-H460 lung, 103%; in the test on HOP-92 NSCLC, 66.8%. Further, the growth in the test with NCI-H522 lung was 94.2%; in the test on A549/ATCC NSCLC, 90.5%; in the test with 786-0 renal, 98.5%; in the test on COLO 205 colon, 107%; in the test with DU-145 prostate, 113%; with K-562 leukemia it was 95.1%. The growth was 93.4% in the test with MALME-3M melanoma; 101% with MDA-MB-231 breast; 126% in the test on RXF 393 renal; 102% in the test on SF-268 CNS; 89.6% in the test on SF-295 CNS; 98.6% in the test with SF-539 CNS. Further, the growth was 95.3% in the test with UACC-257 melanoma and 93.1% with M14 melanoma.
In the case of `CCOc1c(B(O)O)cccc1-c1nc2ccc3[nH]ncc3c2c2c1CCCC2`, the growth in the test on NCI-H23 lung was 60.1%; with NCI-H226 lung, 54.3%; in the test with NCI-H322M lung, 109%; with HOP-62 NSCLC it was 48.3%; with NCI-H460 lung it was 42.1%; in the test with HOP-92 NSCLC, 33.5%. Besides, the growth is 55.2% with NCI-H522 lung; 64.5% in the test on A549/ATCC NSCLC; 47.7% in the test with 786-0 renal; 48.6% in the test with COLO 205 colon; 66.9% in the test with DU-145 prostate; 63.4% in the test with K-562 leukemia. The growth was 101% with MALME-3M melanoma; 33.9% in the test on MDA-MB-231 breast; -5.22% (active) in the test with RXF 393 renal; 58.6% in the test with SF-268 CNS; 59.3% with SF-295 CNS; 18.6% in the test with SF-539 CNS. The growth with UACC-257 melanoma is 135%; in the test with M14 melanoma, 120%.
